# The list is not random: actives were taken first. Their share in the collection is about 19%.
# AMA1 RON2 block – inhibitors of Plasmodium falciparum AMA1-RON2 interaction; AlphaScreen AMA1-biotinylated RON2 peptide binding; Potency, µM (titrated, usually from 58.2 µM), for inactives: at the top dose activity change, negative = inhibition, usual class: inhibitors; 0.2% of 360,000 active;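 note: potency is the fitted concentration of half-maximal effect; 0% = vehicle wells and -100% = peptide control; nearly all actives have a fitted effect of over 45% in size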
#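 AMA1 (3D7) with his tag at 25 nM final met compounds first, then biotinylated RON2 peptide at 25 nM; detection used donor plus acceptor beads, 10 µg/mL apiece, read by AlphaScreen after 30 min at room temperature.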
# SARS PLP yeast – blocks SARS-CoV papain-like protease in a yeast assay; Potency, µM (series often up to 32.9 µM), inactives show at the highest dose activity, positive = growth rescue, most hits filed as activators; AID 485353; 0.19% of 330,000 active; S. cerevisiae expressing SARS-CoV PLpro, growth rescue; calls by dose curve; note: potency is the fitted concentration of half-maximal effect; 0% is about no effect; nearly all actives have a fitted effect of over 55% in size
# Pf growth 96h – P. falciparum growth inhibition at 96 hours; Potency, µM (doses to about 28.7 µM), inactives show at the highest dose activity change, negative = inhibition, usual class: inhibitors; AID 504834; 6.9% of 320,000 active; P. falciparum luciferase reporter growth, 96 h; note: potency is the fitted concentration of half-maximal effect; % is set by controls: 0 for no effect and ±100 for the full control effect
#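 Luminescence readout: decreased luciferase signal marks inhibited growth of reporter-expressing P. falciparum in infected red cells (2% hematocrit, 0.05% parasitemia final), exposed to compound two generations (96 h, 37 C, 5% CO2).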
# Pf growth 48h – P. falciparum growth inhibition at 48 hours (one generation); 5.9% of 310,000 active; P. falciparum luciferase growth in erythrocytes, 48 h; AID 504832; Potency, µM (doses to about 28.7 µM), for inactives: top-dose activity change, negative = inhibition, usual class: inhibitors; note: potency is the fitted concentration of half-maximal effect; % is set by controls: 0 for no effect and ±100 for the full control effect
#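 Luminescence readout; reporter = integrated firefly luciferase in P. falciparum. RBC culture at 2% hematocrit, 0.1% parasitemia final, 37 C/5% CO2; decreased signal taken as growth inhibition.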
# Cycloheximide cs – counter-screen for Shiga toxin inhibitors: cycloheximide protein synthesis inhibition; AID 2314; max response, %; 12% of 300,000 active; cell reporter, cycloheximide protein synthesis inhibition counterscreen; in the data active = max response mostly above about 13%, no sharp cut-off; inactive = mostly below about 14%; note: read at 38.3 µM for the half of the compounds with a filed dose; 0% is about no effect
# Shiga toxin inh – inhibitors of Shiga toxin in Vero cells | Vero cells, Shiga toxin protein synthesis inhibition reporter | inhibition, % at 38.7 µM | 9.2% of 290,000 active; in the data active = inhibition mostly above about 28%, no sharp cut-off; inactive = mostly below about 43%; note: 0% is about no effect
# * hit, by the source's call; ? = inconclusive; . = no result shown; [ ] = remark or other dose. Unless noted, calls come from the whole dose curve; as a rule, active = well fitted curve in the direction sought with a large enough effect; inconclusive = small, poorly fitted or top-dose-only effect, or another doubt; inactive = no such curve, though single readings can be large; an effect the other way counts as inactive or inconclusive.
SMILES,AMA1 RON2 block,SARS PLP yeast,Pf growth 96h,Pf growth 48h,Cycloheximide cs,Shiga toxin inh
CC(C)c1ccc(NC(=O)N2CCc3ccccc3C2)cc1,3%,-1%,31%,87%,42*,96*
O=C(Nc1nc2c(s1)CCCC2)c1ccc2ncsc2c1,-16%,-24%,?,-61%,41*,67*
O=C(/C(=C(\[O-])c1ccccc1)[n+]1ccc2ccccc2c1)c1ccc([N+](=O)[O-])cc1,-19%,9%,-22%,9%,10,9
CCNC(=O)c1c(NC(=O)c2cc(-c3cc(C)ccc3O)n[nH]2)sc2c1CCCC2,39%,11%,?,?,-4,17
Oc1[nH]c2ccccc2c1N=NC(=S)NCC1CCCO1 (configuration not stated),9%,3%,?,?,17*,18
Cc1ccccc1Nc1nc(NCc2ccco2)c2ccccc2n1,?,-3%,5%,?,19*,49
CNc1cc([N+](=O)[O-])ccc1N/C=C/C(=O)c1ccc2c(c1)OCO2,4%,-7%,0%,28%,76*,124*
COc1ccc(OC)c(-c2nn(-c3ccccc3)cc2C(=O)N2CCc3ccccc3C2)c1,-19%,-7%,?,10µM*,.,.
Cc1ccc(NC(=O)C2CCN(S(=O)(=O)c3c(C)noc3/C=C/c3ccco3)CC2)nc1,-6%,-5%,?,-11%,1,-7
Cc1ccc2c(c1)c1c(n2CC(O)CNC2CCCCC2)CCCC1 (configuration not stated),?,0%,26%,2.9µM*,-12,-24
CC(C)n1nc(C(=O)Nc2cccc(S(=O)(=O)N3CCCCC3)c2)c2ccccc2c1=O,-5%,11%,?,?,.,.
Nc1nonc1-c1nc2ccccc2n1CC(=O)O,6%,10%,60%,.,-1,-2
CCOc1ccc(CC2NCCc3cc(OCC)c(OCC)cc32)cc1OCC (configuration not stated),-20%,0%,?,12µM*,0,-18
COCc1nc2oc3ccccc3c(=O)c2cc1C(=O)OC,-2%,1%,168%,147%,12*,46*
N#C/C(=C\c1cccc(NC(=O)c2ccccc2Cl)c1)C(=O)NCCc1ccccc1,-7%,-32%,?,11%,1,2
Cc1ccc(Cl)c(NC(=O)CN2CCNC(=O)C2)c1Cl,6%,-5%,17%,7%,-1,-7
COc1ccc(/C=N/OCC(=O)Nn2c(C)nc3ccccc3c2=O)cc1,10%,-15%,4%,17%,4,2
Cc1ccc(NC(=S)N(CCCN(C)C)Cc2cc3cc4c(cc3[nH]c2=O)OCO4)c(C)c1,-3%,1%,?,9.3µM*,-1,-23
Cc1cccc(C)c1N/C=C/c1onc(C)c1[N+](=O)[O-],34%,.,2%,-7%,0,-7
CCc1ccc(NC(=O)CNC(=O)[C@@H]2Cc3ccccc3CN2)cc1,18%,-4%,-26%,1%,5,3
CCOC(=O)C(=O)N(Nc1ccc(C)cc1)c1ccc(C)cc1,4%,-1%,?,?,16*,72*
CCc1nc(Nc2ccc(F)cc2)c2oc3ccccc3c2n1,0%,-5%,?,?,36*,45
CC(=O)C1C(=O)c2c(cccc2[N+](=O)[O-])C1=Nc1cccc(Cl)c1 (configuration not stated),-16%,1%,?,1.5µM*,14,16
Cc1ccc(NC(=O)CSCc2cc(=O)n3ccsc3n2)cc1,27%,11%,?,9%,3,-8
CCOC(=O)c1cnc(SSc2ncc(C(=O)OCC)c(N)n2)nc1N,8%,-9%,?,-9%,-3,.
SMILES,AMA1 RON2 block,SARS PLP yeast,Pf growth 96h,Pf growth 48h,Cycloheximide cs,Shiga toxin inh
Cc1cc(C)c2cc(CN(CCN3CCCC3)C(=O)Nc3ccc(F)cc3)c(=O)[nH]c2c1,-3%,10%,?,?,4,-5
CC(C)(C)C(=O)Nc1nnc(CCc2ccccc2)s1,8%,1%,472%,145%,50*,81*
O=C(/C=C/c1c(Cl)cccc1Cl)NCc1ccco1,2%[11.6 µM],9%,27%,8%,13,-8
Cc1oc(-c2cccc(Cl)c2)nc1CN1CCC(C(=O)NCCCN2CCCC2=O)CC1,-1%,1%,12µM*,.,-4,-13
Cc1ccc(C)c(S(=O)(=O)N2CCN(CC(=O)N3CCc4ccccc4C3)CC2)c1,?,5%,-52%,.,13,-8
O=C(Nc1oc2ccccc2c(=O)c1-c1ccccc1)c1ccco1,-7%,.,.,.,.,.
COCC(C)n1c(C)cc(C(=O)COC(=O)c2cc(=O)[nH]c3ccccc23)c1C (configuration not stated),-1%[11.6 µM],0%,.,.,.,.
Nc1c(C(=O)NCCC2=CCCCC2)sc2ccc(S(=O)(=O)N3CCCCC3)cc12,19%,3%,?,13µM*,-5,-3
CC(OC(=O)CCN=C1NS(=O)(=O)c2ccccc21)C(=O)Nc1ccc(F)c(F)c1F (configuration not stated),6%,4%,39%,-7%,.,.
CCCn1nc(C(=O)OCC(=O)Nc2ccc(C)cc2)c2ccccc2c1=O,-4%,5%,.,.,.,.
CC(Cc1ccccn1)NC(=O)c1ccc(OC2CCN(CCc3ccccc3)CC2)cc1 (configuration not stated),-5%,21%,13%,12µM*,29*,47*
CC(C)C[C@]1(c2ccccc2)ON(c2ccccc2C(F)(F)F)C1=O,27%,0%,?,9.3µM*,.,.
CCO[C@H]1OC(C(=O)Nc2ccccc2)=C[C@@H](C)[C@@H]1CCCO,2%,-1%,32%,31%,11*,6
COc1cc(C(=O)NCC(=O)NCC2COc3ccccc3O2)cc(OC)c1OC (configuration not stated),4%,-3%,-26%,14%,.,.
COC(=O)c1cc(S(=O)(=O)n2nc(C)cc2C)c(Cl)cc1Cl,-4%,3%,-7%,14%,1,-10
c1ccc(Nc2nnc(SCc3cccc4ccccc34)s2)cc1,-1%,-6%,8.3µM*,.,-1,3
O=C(Nc1sc2c(c1C(=O)O)CCCCC2)c1ccccc1F,-6%,-4%,-1%,88%,41*,109*
S=C(NCC1CCCO1)Nc1cccc(Cl)c1 (configuration not stated),15%,0%,12%,7%,4,15
CCOc1ccccc1NC(=O)NCCCCc1ccccc1,-18%,-8%,?,?,-1,4
O=C(Nc1ccc(-c2csc(Nc3ccc(Cl)cc3)n2)cc1)c1cccc(C(F)(F)F)c1,-13%,1%,10µM*,?,-3,-5
CNS(=O)(=O)c1ccc(C(=O)NCC(=O)NC(C)c2cccs2)cc1 (configuration not stated),2%,2%,?,-13%,.,.

# High-throughput results: PubChem, National Center for Advancing Translational Sciences (NCATS)
